# Measurements taken from PMC7862700, “An all-to-all approach to the identification of sequence-specific readers for epigenetic DNA modifications on cytosine”.
# Columns and labels:
# Test in all cases: DAPPL (digital affinity profiling via proximity ligation, sequencing); 10 mM Tris-HCl pH 7.5, 50 mM NaCl, 1 mM DTT, 4% glycerol, room temperature, 30 min; GST-TFs on glutathione beads, 16-mer random dsDNA library, 0.1% formaldehyde crosslink after washing; high values mean tight binding
# FLI1 = molecular target: T1, FLI1 (Homo sapiens, UniProt Q01543 1-452); conditions: protein: recombinant; tags: N-terminal GST; dsDNA, one strand shown
# T1 sequence: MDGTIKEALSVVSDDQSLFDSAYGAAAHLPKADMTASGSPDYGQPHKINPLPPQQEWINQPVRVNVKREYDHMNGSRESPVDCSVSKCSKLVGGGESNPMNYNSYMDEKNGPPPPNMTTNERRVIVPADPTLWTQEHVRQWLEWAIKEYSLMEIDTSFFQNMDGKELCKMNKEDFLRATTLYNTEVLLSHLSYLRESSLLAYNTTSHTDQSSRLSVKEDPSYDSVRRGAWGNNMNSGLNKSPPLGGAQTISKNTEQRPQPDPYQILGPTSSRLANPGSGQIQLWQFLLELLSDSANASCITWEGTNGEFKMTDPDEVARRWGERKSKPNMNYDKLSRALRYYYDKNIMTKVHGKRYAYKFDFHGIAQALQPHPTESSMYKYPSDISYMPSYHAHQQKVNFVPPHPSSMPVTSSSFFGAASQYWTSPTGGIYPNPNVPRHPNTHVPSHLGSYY
# In short: (§1)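 Human transcription factors were made in yeast as GST fusions, captured on glutathione beads and barcoded with DNA. With a tag-only sample included, the pool was incubated with 200 nmole of a random double-stranded 16-mer DNA library in Tris/NaCl/DTT/glycerol buffer at room temperature for 30 min, then crosslinked with 0.1% formaldehyde after washing, ligated by proximity, amplified and sequenced. For binding signal, each hexamer's read frequency for a factor is divided by its frequency for the tag-only sample.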
# ELK1 = molecular target: T2, ELK1 (Homo sapiens, UniProt P19419 1-428); conditions: protein: recombinant; tags: N-terminal GST; dsDNA, one strand shown
# T2 sequence: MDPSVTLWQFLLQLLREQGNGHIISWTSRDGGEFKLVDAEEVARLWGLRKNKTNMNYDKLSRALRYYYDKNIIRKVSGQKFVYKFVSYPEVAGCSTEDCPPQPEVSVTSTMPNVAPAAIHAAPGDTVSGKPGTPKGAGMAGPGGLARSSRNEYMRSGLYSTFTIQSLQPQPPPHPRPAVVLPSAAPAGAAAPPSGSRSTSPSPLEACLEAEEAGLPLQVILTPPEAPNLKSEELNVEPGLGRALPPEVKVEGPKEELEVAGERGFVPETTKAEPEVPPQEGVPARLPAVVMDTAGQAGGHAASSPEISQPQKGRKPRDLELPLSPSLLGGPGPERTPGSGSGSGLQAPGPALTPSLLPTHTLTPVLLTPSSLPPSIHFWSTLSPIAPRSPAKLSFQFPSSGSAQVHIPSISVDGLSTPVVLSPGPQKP
# In short: as §1
# GABPA = molecular target: T3, GABPA (Homo sapiens, UniProt Q06546 1-454); conditions: protein: recombinant; tags: N-terminal GST; dsDNA, one strand shown
# T3 sequence: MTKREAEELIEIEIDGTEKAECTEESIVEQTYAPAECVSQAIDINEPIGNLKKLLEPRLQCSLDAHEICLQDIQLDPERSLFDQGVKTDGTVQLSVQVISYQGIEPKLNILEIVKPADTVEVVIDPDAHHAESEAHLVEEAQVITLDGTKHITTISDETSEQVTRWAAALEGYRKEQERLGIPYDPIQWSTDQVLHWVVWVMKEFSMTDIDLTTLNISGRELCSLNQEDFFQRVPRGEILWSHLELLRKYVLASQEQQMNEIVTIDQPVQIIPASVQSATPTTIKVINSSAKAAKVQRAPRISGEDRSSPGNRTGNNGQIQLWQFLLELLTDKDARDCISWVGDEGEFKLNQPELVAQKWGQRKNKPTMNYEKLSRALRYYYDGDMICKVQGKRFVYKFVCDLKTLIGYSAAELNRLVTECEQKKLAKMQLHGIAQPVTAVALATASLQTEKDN
# In short: as §1
# ERG = molecular target: T4, ERG (Homo sapiens, UniProt P11308 1-479); conditions: protein: recombinant; tags: N-terminal GST; dsDNA, one strand shown
# T4 sequence: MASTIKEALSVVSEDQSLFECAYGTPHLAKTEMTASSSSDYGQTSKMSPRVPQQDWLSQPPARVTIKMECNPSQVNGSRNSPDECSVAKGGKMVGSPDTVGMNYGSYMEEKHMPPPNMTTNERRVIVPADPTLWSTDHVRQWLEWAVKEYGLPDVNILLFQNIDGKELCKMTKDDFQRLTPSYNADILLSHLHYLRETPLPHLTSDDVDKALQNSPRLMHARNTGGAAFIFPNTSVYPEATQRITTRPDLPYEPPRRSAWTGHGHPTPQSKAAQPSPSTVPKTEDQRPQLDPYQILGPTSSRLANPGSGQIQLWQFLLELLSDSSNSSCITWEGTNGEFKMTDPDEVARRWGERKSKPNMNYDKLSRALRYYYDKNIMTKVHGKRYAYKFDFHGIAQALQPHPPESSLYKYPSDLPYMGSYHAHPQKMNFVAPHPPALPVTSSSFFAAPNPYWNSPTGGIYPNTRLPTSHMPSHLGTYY
# In short: as §1
# ELF1 = ELF1 (Homo sapiens, UniProt P32519 1-619); conditions: protein: recombinant; tags: N-terminal GST; dsDNA, one strand shown
# Chain of ELF1 (P32519 whole entry): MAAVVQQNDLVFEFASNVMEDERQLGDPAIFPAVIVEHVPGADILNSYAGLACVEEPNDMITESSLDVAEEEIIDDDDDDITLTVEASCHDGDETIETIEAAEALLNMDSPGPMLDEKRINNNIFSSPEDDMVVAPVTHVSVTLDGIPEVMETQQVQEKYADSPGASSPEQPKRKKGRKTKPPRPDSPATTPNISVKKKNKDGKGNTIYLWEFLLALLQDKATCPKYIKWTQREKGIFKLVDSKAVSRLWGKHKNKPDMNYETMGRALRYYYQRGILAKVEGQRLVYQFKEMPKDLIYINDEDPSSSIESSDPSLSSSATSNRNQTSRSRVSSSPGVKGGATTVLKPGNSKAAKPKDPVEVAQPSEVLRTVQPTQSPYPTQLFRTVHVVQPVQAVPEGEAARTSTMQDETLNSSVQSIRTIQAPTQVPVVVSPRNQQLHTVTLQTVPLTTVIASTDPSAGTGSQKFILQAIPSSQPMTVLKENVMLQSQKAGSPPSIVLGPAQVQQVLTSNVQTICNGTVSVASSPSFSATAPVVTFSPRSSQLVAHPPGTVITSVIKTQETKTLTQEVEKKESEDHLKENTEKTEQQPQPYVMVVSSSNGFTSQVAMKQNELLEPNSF
# In short: as §1
# EHF = molecular target: T5, EHF (Homo sapiens, UniProt Q9NZC4 1-300); conditions: protein: recombinant; tags: N-terminal GST; dsDNA, one strand shown
# T5 sequence: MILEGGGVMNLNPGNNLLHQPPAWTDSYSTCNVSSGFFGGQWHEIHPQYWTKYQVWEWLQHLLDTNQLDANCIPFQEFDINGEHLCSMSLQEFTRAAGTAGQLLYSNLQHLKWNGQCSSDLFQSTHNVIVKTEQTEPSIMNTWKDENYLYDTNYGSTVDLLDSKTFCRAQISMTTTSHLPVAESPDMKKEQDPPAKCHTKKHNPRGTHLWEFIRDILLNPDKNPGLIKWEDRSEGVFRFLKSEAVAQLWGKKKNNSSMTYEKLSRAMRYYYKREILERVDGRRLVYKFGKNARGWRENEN
# In short: as §1
# SPI1 = SPI1 (Homo sapiens, UniProt P17947 1-270); conditions: protein: recombinant; tags: N-terminal GST; dsDNA, one strand shown
# In short: as §1
# SPIB = SPIB (Homo sapiens, UniProt Q01892 1-262); conditions: protein: recombinant; tags: N-terminal GST; dsDNA, one strand shown
# Chain of SPIB (Q01892 whole entry): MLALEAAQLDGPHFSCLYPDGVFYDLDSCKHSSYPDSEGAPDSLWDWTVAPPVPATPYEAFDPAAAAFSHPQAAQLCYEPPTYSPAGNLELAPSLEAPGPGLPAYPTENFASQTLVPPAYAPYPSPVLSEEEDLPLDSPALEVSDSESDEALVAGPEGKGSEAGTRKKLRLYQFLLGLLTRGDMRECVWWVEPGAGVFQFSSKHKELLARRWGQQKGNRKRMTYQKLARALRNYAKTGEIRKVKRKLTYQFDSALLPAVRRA
# In short: as §1
# ELK3 = molecular target: T6, ELK3 (Homo sapiens, UniProt P41970 1-407); conditions: protein: recombinant; tags: N-terminal GST; dsDNA, one strand shown
# T6 sequence: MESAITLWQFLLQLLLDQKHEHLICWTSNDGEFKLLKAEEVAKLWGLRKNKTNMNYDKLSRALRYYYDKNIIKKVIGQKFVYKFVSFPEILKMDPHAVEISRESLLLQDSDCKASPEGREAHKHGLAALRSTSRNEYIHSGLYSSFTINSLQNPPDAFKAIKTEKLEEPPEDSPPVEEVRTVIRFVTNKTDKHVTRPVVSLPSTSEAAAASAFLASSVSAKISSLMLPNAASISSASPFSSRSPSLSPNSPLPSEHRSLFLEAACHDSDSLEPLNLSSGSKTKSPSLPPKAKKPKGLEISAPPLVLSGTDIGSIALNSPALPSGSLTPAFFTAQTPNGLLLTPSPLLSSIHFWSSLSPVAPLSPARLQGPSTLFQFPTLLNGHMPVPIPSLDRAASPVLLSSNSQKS
# In short: as §1
# FEV = molecular target: T7, FEV (Homo sapiens, UniProt Q99581 1-238); conditions: protein: recombinant; tags: N-terminal GST; dsDNA, one strand shown
# T7 sequence: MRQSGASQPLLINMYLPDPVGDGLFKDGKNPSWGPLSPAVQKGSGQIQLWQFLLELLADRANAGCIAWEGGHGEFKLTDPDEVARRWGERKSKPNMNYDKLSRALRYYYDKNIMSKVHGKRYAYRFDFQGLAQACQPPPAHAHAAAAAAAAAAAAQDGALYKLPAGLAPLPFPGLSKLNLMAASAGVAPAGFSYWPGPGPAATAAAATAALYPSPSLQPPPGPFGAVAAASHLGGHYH
# In short: as §1
# ETV5 = ETV5 (Homo sapiens, UniProt P41161 1-510); conditions: protein: recombinant; tags: N-terminal GST; dsDNA, one strand shown
# Chain of ETV5 (P41161 whole entry): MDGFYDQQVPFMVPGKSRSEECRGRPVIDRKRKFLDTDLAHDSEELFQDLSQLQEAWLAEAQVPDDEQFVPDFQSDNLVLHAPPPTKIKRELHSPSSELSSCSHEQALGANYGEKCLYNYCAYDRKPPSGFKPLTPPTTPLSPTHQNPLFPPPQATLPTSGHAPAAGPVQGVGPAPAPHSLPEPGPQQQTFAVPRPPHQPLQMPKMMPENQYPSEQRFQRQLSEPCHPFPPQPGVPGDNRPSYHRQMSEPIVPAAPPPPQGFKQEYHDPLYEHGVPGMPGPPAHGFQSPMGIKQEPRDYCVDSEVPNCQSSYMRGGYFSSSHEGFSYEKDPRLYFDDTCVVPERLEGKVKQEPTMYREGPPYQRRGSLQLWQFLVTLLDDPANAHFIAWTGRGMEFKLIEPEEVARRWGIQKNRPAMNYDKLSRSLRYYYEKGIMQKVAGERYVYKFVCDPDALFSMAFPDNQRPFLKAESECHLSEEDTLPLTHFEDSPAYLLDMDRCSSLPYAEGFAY
# In short: as §1
# HSF1 = HSF1 (Homo sapiens, UniProt Q00613 1-529); conditions: protein: recombinant; tags: N-terminal GST; chain copies: 3; dsDNA, one strand shown
# Chain of HSF1 (Q00613 whole entry): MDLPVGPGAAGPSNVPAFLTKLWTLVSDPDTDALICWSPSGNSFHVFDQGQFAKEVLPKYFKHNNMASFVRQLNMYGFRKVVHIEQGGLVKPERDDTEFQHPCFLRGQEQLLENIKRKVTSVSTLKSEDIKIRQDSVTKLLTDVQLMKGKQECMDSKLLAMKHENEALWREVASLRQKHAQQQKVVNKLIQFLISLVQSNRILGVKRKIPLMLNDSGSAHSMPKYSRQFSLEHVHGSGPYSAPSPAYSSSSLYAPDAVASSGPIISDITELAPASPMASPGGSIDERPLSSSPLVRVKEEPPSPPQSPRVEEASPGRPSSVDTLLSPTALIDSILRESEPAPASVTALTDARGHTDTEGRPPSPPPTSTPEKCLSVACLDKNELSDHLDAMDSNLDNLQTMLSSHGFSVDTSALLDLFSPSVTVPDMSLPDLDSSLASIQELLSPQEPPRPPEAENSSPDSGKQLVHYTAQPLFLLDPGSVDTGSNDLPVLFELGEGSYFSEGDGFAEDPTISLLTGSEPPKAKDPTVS
# In short: as §1
# SPIC = molecular target: T8, SPIC (Homo sapiens, UniProt Q8N5J4 1-248); conditions: protein: recombinant; tags: N-terminal GST; dsDNA, one strand shown
# T8 sequence: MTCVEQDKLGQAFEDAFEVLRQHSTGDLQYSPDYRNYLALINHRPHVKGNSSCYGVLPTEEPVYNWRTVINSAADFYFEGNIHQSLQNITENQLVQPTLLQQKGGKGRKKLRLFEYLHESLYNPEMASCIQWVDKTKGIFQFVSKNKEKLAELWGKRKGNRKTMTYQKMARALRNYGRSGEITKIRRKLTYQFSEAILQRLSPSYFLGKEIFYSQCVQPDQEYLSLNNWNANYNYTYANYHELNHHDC
# In short: as §1
# ELF4 = ELF4 (Homo sapiens, UniProt Q99607 1-663); conditions: protein: recombinant; tags: N-terminal GST; dsDNA, one strand shown
# Chain of ELF4 (Q99607 whole entry): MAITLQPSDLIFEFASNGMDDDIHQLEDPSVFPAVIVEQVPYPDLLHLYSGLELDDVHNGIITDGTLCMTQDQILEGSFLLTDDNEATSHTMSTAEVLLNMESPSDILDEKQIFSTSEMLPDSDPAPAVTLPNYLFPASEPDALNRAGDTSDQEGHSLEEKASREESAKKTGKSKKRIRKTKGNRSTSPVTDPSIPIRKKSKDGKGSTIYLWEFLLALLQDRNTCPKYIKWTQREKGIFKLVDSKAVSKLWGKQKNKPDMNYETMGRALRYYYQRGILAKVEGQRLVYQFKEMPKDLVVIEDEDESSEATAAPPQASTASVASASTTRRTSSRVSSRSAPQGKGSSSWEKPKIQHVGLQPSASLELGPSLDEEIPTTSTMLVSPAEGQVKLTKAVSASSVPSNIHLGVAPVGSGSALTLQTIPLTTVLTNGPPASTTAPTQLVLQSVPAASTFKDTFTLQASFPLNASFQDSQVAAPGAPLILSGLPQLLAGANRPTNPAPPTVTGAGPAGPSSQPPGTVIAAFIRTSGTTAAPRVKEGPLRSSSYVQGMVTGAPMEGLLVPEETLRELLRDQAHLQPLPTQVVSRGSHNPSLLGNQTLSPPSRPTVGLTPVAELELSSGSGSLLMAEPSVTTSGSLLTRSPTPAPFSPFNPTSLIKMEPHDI
# In short: as §1
# ELK4 = molecular target: T9, ELK4 (Homo sapiens, UniProt P28324-2 1-405); conditions: protein: recombinant; tags: N-terminal GST; dsDNA, one strand shown
# T9 sequence: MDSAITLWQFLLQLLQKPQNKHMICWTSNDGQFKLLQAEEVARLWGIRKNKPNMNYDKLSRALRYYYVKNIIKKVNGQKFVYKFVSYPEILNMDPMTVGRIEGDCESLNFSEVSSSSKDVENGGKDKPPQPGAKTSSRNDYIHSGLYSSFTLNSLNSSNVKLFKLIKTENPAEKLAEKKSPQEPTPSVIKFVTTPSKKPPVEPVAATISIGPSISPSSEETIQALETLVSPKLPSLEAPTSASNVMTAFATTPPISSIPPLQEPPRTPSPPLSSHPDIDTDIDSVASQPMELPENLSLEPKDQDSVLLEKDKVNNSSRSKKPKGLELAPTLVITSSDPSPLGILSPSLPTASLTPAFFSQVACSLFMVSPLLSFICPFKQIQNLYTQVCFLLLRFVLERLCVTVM
# In short: as §1
# ETV2 = molecular target: T10, ETV2 (Homo sapiens, UniProt O00321 1-342); conditions: protein: recombinant; tags: N-terminal GST; dsDNA, one strand shown
# T10 sequence: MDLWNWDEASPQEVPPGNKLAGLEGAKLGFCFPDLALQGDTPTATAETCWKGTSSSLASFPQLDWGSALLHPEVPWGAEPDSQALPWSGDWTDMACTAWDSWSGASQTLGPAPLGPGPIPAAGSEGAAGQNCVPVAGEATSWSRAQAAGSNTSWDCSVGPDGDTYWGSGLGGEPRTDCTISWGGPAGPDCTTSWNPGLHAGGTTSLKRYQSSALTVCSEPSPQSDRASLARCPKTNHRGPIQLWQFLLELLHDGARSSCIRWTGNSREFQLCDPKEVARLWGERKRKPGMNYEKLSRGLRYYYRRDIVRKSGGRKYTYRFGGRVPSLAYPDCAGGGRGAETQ
# In short: as §1
# ELF3 = molecular target: T11, ELF3 (Homo sapiens, UniProt P78545 1-371); conditions: protein: recombinant; tags: N-terminal GST; dsDNA, one strand shown
# T11 sequence: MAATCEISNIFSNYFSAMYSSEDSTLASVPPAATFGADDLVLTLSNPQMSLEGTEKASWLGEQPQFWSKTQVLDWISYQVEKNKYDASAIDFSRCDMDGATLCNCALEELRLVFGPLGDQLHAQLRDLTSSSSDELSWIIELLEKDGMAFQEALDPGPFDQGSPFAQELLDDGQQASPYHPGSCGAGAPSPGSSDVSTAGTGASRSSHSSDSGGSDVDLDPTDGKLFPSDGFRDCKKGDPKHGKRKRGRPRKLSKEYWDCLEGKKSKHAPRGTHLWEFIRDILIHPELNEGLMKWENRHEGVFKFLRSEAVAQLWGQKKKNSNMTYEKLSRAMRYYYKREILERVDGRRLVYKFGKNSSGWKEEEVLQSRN
# In short: as §1
# CRX = CRX (Homo sapiens, UniProt O43186 1-299); conditions: protein: recombinant; tags: N-terminal GST; dsDNA, one strand shown
# Chain of CRX (O43186 whole entry): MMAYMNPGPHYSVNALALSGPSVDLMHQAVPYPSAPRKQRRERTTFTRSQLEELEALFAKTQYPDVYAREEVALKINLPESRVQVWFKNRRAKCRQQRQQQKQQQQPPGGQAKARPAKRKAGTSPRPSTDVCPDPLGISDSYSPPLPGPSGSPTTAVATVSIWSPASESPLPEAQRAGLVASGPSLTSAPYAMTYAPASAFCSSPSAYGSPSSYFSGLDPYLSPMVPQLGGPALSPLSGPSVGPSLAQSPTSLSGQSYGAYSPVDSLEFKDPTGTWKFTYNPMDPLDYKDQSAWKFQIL
# In short: as §1
# ETV1 = ETV1 (Homo sapiens, UniProt P50549 1-477); conditions: protein: recombinant; tags: N-terminal GST; dsDNA, one strand shown
# Chain of ETV1 (P50549 whole entry): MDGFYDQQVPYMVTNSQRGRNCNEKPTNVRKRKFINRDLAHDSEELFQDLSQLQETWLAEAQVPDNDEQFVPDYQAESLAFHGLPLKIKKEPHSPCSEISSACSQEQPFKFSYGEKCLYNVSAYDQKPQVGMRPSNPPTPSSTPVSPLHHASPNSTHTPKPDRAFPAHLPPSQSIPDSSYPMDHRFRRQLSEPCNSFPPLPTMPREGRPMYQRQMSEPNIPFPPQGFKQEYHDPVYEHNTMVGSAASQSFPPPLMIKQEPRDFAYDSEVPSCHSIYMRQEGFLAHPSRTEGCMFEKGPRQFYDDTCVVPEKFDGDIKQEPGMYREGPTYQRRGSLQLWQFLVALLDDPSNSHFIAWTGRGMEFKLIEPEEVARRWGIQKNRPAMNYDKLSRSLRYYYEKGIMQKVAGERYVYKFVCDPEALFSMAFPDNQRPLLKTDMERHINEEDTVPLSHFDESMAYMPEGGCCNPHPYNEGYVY
# In short: as §1
sequence,measurement,setting,value
ACCATA,binding signal,FLI1,"1.2 fold enrichment (6-mer frequency, TF over GST control)"
same,binding signal,ELK1,"1.16 fold enrichment (6-mer frequency, TF over GST control)"
same,binding signal,GABPA,"1.12 fold enrichment (6-mer frequency, TF over GST control)"
same,binding signal,ERG,"1.19 fold enrichment (6-mer frequency, TF over GST control)"
same,binding signal,ELF1,"1.16 fold enrichment (6-mer frequency, TF over GST control)"
same,binding signal,EHF,"1.12 fold enrichment (6-mer frequency, TF over GST control)"
same,binding signal,SPI1,"1.13 fold enrichment (6-mer frequency, TF over GST control)"
same,binding signal,SPIB,"1.19 fold enrichment (6-mer frequency, TF over GST control)"
same,binding signal,ELK3,"1.22 fold enrichment (6-mer frequency, TF over GST control)"
same,binding signal,FEV,"1.17 fold enrichment (6-mer frequency, TF over GST control)"
same,binding signal,ETV5,"1.21 fold enrichment (6-mer frequency, TF over GST control)"
same,binding signal,HSF1,"1.08 fold enrichment (6-mer frequency, TF over GST control)"
same,binding signal,SPIC,"1.22 fold enrichment (6-mer frequency, TF over GST control)"
same,binding signal,ELF4,"1.21 fold enrichment (6-mer frequency, TF over GST control)"
same,binding signal,ELK4,"1.31 fold enrichment (6-mer frequency, TF over GST control)"
same,binding signal,ETV2,"1.17 fold enrichment (6-mer frequency, TF over GST control)"
same,binding signal,ELF3,"1.14 fold enrichment (6-mer frequency, TF over GST control)"
same,binding signal,CRX,"1.14 fold enrichment (6-mer frequency, TF over GST control)"
same,binding signal,ETV1,"1.09 fold enrichment (6-mer frequency, TF over GST control)"
